Test results: PubChem BioAssay (EPA / NIEHS)
Active and inactive are the calls of the source. How the source made its calls: active means hit-call score of the fitted dose curve at least 0.9, where 1 is the maximum; inactive means score below 0.9.

The compounds below were run on Matrix Metallopeptidase 1 (MMP1), MMP1 (gene 4312) (assay: BSK_BE3C_MMP1: BioMAP Diversity Plus: BE3C Assay for Matrix Metallopeptidase 1 (MMP1) Biomarker Activity (AID 2283024)). Settings: primary human bronchial epithelial cells; actives raise or lower the signal.
Experimental: BSK_BE3C is a cell-based, multiplexed-readout assay that uses bronchial epithelial cell, a human lung primary cell, with measurements taken at 24 hours after chemical dosing in a 96-well plate.BSK_BE3C_MMP1 is an assay component measured in the BSK_BE3C assay. It measures MMP-1 antibody related to regulation of gene expression using ELISA technology.Data from the assay component BSK_BE3C_MMP1 was analyzed into 1 assay endpoint. This assay endpoint, BSK_BE3C_MMP1, was analyzed with bidirectional fitting relative to DMSO as the negative control and baseline of activity. Using a type of binding reporter, gain or loss-of-signal activity can be used to understand changes in the signaling as they relate to the gene MMP1. Furthermore, this assay endpoint can be referred to as a primary readout, because this assay has produced multiple assay endpoints where this one serves a signaling function. To generalize the intended target to other relatable targets, this assay endpoint is annotated to the protease intended target family, where the subfamily is matrix metalloproteinase.
The levels of cell surface (or secreted, indicated by the prefix "s") biomarker endpoints were measured by ELISA. Overt cytotoxicity to cells in confluent adherent cultures (all systems other than the BT system) was assessed by measuring total protein levels using sulforhodamine B (SRB) staining in parallel cultures at the time of biomarker measurements, indicated as SRB endpoints. For proliferation assays for adherent cell types, individual cell types are cultured at sub-confluence and relative cell numbers quantified by SRB staining at time points optimized for each system (48 h: 3C and CASM3C systems; 72 h: BT and HDF3CGF systems; 96 h: SAg system). SRB was performed by staining cells with 0.1% SRB after fixation with 10% TCA and reading wells at 560 nm.Viability and proliferation of PBMC (T cells) was quantified by Alamar Blue reduction for the SAg and BT systems. For PBMC viability (referred to as PBMC Cytotoxicity within the assay endpoint names), cells were plated (75,000/well in a 96-well plate) and then chemical samples added for 1 h before addition of activators, SEB and TSST-1 (20 ng/mL final concentration each). Cells were incubated for 90 h. Then, Alamar Blue (20 uL/well) (Invitrogen, Cat DAL1100) was added for 6 h, and the plates were read with a fluorescence microplate reader at 546/580 nm (excitation/emission). For PBMC proliferation, cells were plated and activated as above but incubated for only 16 h prior to addition of Alamar Blue. Plates were read after 6 h.

Row | Structure (SMILES) | AC50 | outcome
1 | O=C(N[C@H](c1ccccc1)[C@@H]1CN2CCC1CC2)c1c(Cl)ccc(C(F)(F)F)c1Cl | 44.2 µM (active) | 
2 | COC(=O)Nc1nc2ccccc2[nH]1 |  | inactive
3 | CN(C)C(=O)Nc1ccc(Cl)cc1 |  | inactive
4 | C1=Cc2cccc3cccc1c23 |  | inactive
5 | CCC(C)c1ccc(O)cc1 (stereo not given) |  | inactive
6 | O=[N+]([O-])C(Br)(CO)CO |  | inactive
7 | CS(=O)(=O)NC(=O)c1cc(Oc2ccc(C(F)(F)F)cc2Cl)ccc1[N+](=O)[O-] |  | inactive
8 | COP(=S)(OC)SCN1C(=O)c2ccccc2C1=O |  | inactive
9 | ClC1=C(Cl)[C@]2(Cl)[C@H]3[C@H]([C@@H]4C=C[C@H]3C4)[C@@]1(Cl)C2(Cl)Cl | 20 µM (active) | 
10 | Cc1cc(N=Nc2ccccc2C)ccc1N |  | inactive
11 | Cc1ccc(N)c(N)c1 |  | inactive
12 | CCC12COCN1COC2 |  | inactive
13 | CCCCCOC(=O)c1ccccc1C(=O)OCCCCC |  | inactive
14 | OCCCl |  | inactive
15 | N#CC(Br)(Br)C(N)=O |  | inactive
16 | Nc1ccc(Cc2ccc(N)cc2)cc1 |  | inactive
17 | CC(C)(C)C(O)(CCc1ccc(Cl)cc1)Cn1cncn1 (stereo not given) |  | inactive
18 | Cc1ccc(N)cc1 |  | inactive
19 | OCCOCCO |  | inactive
20 | c1ccc2c(c1)-c1cccc3cccc-2c13 |  | inactive

Row | Structure (SMILES) | AC50 | outcome
21 | CCCCCCCCCCCCCN1CC(C)OC(C)C1 (stereo not given) |  | inactive
22 | CN(C)c1ccccc1 |  | inactive
23 | CCN(CC)N=O |  | inactive
24 | c1ccc(C2CO2)cc1 (stereo not given) |  | inactive
25 | CC(C)(C)OOC(=O)c1ccccc1 |  | inactive
26 | COC(=O)c1ccccc1N |  | inactive
27 | O=[N+]([O-])c1ccc(Oc2ccc(Cl)cc2Cl)cc1 |  | inactive
28 | Oc1ccc2ccc3cccc4ccc1c2c34 |  | inactive
29 | CC(C)COC(=O)c1ccccc1C(=O)OCC(C)C |  | inactive
30 | Clc1ccc(C(c2ccc(Cl)cc2)C(Cl)(Cl)Cl)cc1 |  | inactive
31 | CCCCCCCCn1sccc1=O | 15.1 µM (active) | 
32 | CCCCOC(=O)c1ccccc1C(=O)OCc1ccccc1 |  | inactive
33 | CCC[CH2][Sn]([Cl])([CH2]CCC)[CH2]CCC | 0.148 µM (active) | 
34 | Cc1cccc(N)c1N |  | inactive
35 | O=P(OCCCl)(OCCCl)OCCCl |  | inactive
36 | O=C1CCCO1 |  | inactive
37 | CCCSC(=O)N(CCC)CCC |  | inactive
38 | ClCCOCCCl |  | inactive
39 | O=Cc1ccco1 |  | inactive
40 | Clc1ccc(C(c2ccc(Cl)cc2)C(Cl)Cl)cc1 | 13.7 µM (active) | 
